Measured values from PubChem BioAssay (Tox21).
Results filed as inconclusive are left out. A call without a number means that no potency is given here. Calls of active or inactive are those of the source. Unless noted, calls come from the whole dose curve; as a rule, active = well fitted curve in the direction sought with a large enough effect in the repeat runs; inconclusive = weak or mixed curves; inactive = no such curve, though single readings can be large; an effect the other way counts as inactive or inconclusive.

Tests used:
[1] = A CellTox Green Cytotoxicity Assay to monitor cytotoxicity in HEK293 cells - 32 hour (AID 1224881); note: nearly all actives have a fitted effect of over 40% in size; note: potency is the fitted concentration of half-maximal effect
In short: (§1)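 HEK293 cells premixed with CellTox Green dye were seeded at 600 cells/well and left 5 h at 37 C/5% CO2 before pin transfer of 23 nL compound in DMSO. Fluorescence from dye bound to dead-cell DNA was read during 40 h treatment.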

[2] = A CellTox Green Cytotoxicity Assay to monitor cytotoxicity in HepG2 cells - 0 hour (AID 1224882); note: nearly all actives have a fitted effect of over 35% in size
In short: (§2)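 HepG2 cells were seeded together with the CellTox Green dye at 600 cells/well, left 5 h at 37 C/5% CO2, then given compounds in DMSO. Fluorescence from dye bound to dead-cell DNA was read repeatedly over 40 h of treatment at 37 C.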

[3] = A CellTox Green Cytotoxicity Assay to monitor cytotoxicity in HepG2 cells - 32 hour (AID 1224883); note: nearly all actives have a fitted effect of over 50% in size; note: potency is the fitted concentration of half-maximal effect
In short: as §2

[4] = A CellTox Green Cytotoxicity Assay to monitor cytotoxicity in HEK293 cells - 8 hour (AID 1224884); note: nearly all actives have a fitted effect of over 35% in size
In short: as §1

[5] = qHTS RealTime-Glo MT Cell Viability Assay in HepG2 cells - 16 hour (AID 1224885); note: nearly all actives have a fitted effect of over 50% in size
In short: (§3)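 Viability was tracked continuously by NanoLuc luminescence from prosubstrate reduced by living HepG2 cells, at successive time points over 40 h of compound exposure. Cells with reagent were preincubated 5 h at 37 °C before compound addition.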

[6] = qHTS RealTime-Glo MT Cell Viability Assay in HEK293 cells - 24 hour (AID 1224886); note: nearly all actives have a fitted effect of over 50% in size; note: potency is the fitted concentration of half-maximal effect
In short: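 Viability tracked continuously by luminescence as live cells reduce a prosubstrate for NanoLuc; HEK293 cells preincubated 5 h, compound-treated at 37 C, and read at 0, 8, 16, 24, 32 and 40 h.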

[7] = A CellTox Green Cytotoxicity Assay to monitor cytotoxicity in HEK293 cells - 16 hour (AID 1224888); note: nearly all actives have a fitted effect of over 35% in size
In short: as §1

[8] = qHTS RealTime-Glo MT Cell Viability Assay in HepG2 cells - 0 hour (AID 1224889); note: nearly all actives have a fitted effect of over 50% in size
In short: as §3

[9] = A CellTox Green Cytotoxicity Assay to monitor cytotoxicity in HepG2 cells - 8 hour (AID 1224890); note: nearly all actives have a fitted effect of over 45% in size
In short: as §2

[10] = qHTS assay to identify small molecule antagonists of the estrogen receptor alpha (ER-alpha) signaling pathway using the BG1 cell line in the presence of 0.1 nM 17-beta-estradiol - cell viability counter screen (AID 1259241); note: nearly all actives have a fitted effect of over 40% in size; note: potency is the fitted concentration of half-maximal effect
In short: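 The cell line endogenously expresses full-length ER-alpha and carries four EREs driving luciferase. Cells are cultured 5 days hormone-free, treated 22 hr with compounds and 0.1 nM estradiol, then viability is read by fluorescence.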

[11] = qHTS assay to identify small molecule antagonists of the androgen receptor (AR) signaling pathway using the MDA cell line in the presence of 0.5 nM R1881 - cell viability counter screen (AID 1259242); note: nearly all actives have a fitted effect of over 45% in size
In short: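 MDA-kb2 cells (human breast carcinoma, stably carrying MMTV-luciferase reporter) were exposed to compounds with 0.5 nM R1881 (final) for 16 hr at 37C, 0% CO2; viability then read as live-cell protease fluorescence (CellTiter-Fluor, 30 min) in the same wells.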

[12] = qHTS assay to identify small molecule HDAC inhibitors (AID 1259364); note: nearly all actives have a fitted effect of over 45% in size; note: potency is the fitted concentration of half-maximal effect
In short: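 Wild-type HCT-116 cells were plated overnight, exposed to compounds for 2 h at 37 °C, then given HDAC-Glo class I/II luminogenic reagent for 30 min at room temperature before luminescence was read.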

[13] = qHTS assay to identify small molecule HDAC inhibitors - cell viability counter screen (AID 1259365); note: nearly all actives have a fitted effect of over 50% in size; note: potency is the fitted concentration of half-maximal effect
In short: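 Viability readout: CellTiter-Glo luminescence. Wild-type HCT-116 cells, 2hr compound treatment following overnight attachment at 37 C.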

[14] = qHTS assay to identify small molecule agonists of the sonic hedgehog signaling (Shh) pathway - cell viability counter screen (AID 1259366); note: nearly all actives have a fitted effect of over 50% in size; note: potency is the fitted concentration of half-maximal effect
In short: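 Viability measured fluorometrically (CellTiter-Fluor, 1hr, 37C) in 3T3 Gli1-Luc reporter cells after 23hr compound exposure within a 24hr incubation at 37C/5% CO2.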

[15] = qHTS assay to identify small molecule antagonists of the sonic hedgehog signaling (Shh) pathway - cell viability counter screen (AID 1259367); note: nearly all actives have a fitted effect of over 55% in size; note: potency is the fitted concentration of half-maximal effect
In short: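 Using CellTiter-Fluor, viability of Gli1-Luc reporter 3T3 cells is read by fluorescence in the wells used for the Shh luciferase assay. Treatment lasts 23 hr with conditioned medium, then reagent 1 hr at 37C.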

[16] = qHTS assay to identify small molecule agonists of the sonic hedgehog signaling (Shh) pathway (AID 1259368; calls by dose curve; note: series mostly up to about 92 µM; nearly all actives have a fitted effect of over 15% in size)
In short: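 NIH/3T3-derived 3T3Gli1-Luc cells carrying a stably integrated Gli1 response element–firefly luciferase reporter were plated, left 4 hr at 37 C, then given compounds in DMSO for 24 hr. Luminescence was read 30 min after adding luciferase reagent.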

[17] = molecular target: Estrogen receptor (Homo sapiens) (UniProt P03372); experiment: qHTS assay to identify small molecule antagonists of the estrogen receptor alpha (ER-alpha) signaling pathway using the BG1 cell line in the presence of 0.1 nM 17-beta-estradiol (AID 1259244); note: nearly all actives have a fitted effect of over 50% in size
Sequence of Estrogen receptor (Homo sapiens) (P03372 whole entry, looked up): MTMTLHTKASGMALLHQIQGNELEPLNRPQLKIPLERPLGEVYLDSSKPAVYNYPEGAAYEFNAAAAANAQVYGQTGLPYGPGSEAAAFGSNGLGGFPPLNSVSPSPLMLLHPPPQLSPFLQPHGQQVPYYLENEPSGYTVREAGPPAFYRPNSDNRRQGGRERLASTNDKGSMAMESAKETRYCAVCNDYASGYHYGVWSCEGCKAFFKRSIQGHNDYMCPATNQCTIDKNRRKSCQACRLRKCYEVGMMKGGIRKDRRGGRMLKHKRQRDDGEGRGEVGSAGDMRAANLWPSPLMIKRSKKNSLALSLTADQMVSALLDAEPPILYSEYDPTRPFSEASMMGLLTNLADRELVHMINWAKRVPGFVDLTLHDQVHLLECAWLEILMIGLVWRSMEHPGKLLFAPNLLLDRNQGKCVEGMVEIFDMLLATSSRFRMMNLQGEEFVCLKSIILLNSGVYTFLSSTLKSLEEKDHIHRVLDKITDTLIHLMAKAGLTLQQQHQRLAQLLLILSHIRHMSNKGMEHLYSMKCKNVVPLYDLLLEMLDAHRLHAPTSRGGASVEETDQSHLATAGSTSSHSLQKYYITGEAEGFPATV
In short: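 VM7Luc4E2 cells (endogenous full-length ER-alpha, stable 4xERE-luciferase) were grown 5 days in phenol red-free medium with charcoal-stripped FBS, then exposed 22 h at 37C to compounds plus 0.1 nM (final) 17beta-estradiol; ONE-Glo luminescence read-out.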

[18] = qHTS assay to identify small molecule phospholipidosis (PLD) inducers (AID 1259344; active = well fitted curve in the direction sought with a large enough effect; an effect the other way counts as inactive or inconclusive; note: potency is the fitted concentration of half-maximal effect)
In short: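 Fluorescent phospholipid staining (LipidTOX Red) measured by automated microscopy in fixed HepG2 cells after 24 h treatment; nuclei counterstained with Hoechst 33342; amiodarone as reference inducer.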

[19] = qHTS RealTime-Glo MT Cell Viability Assay in HEK293 cells - 8 hour (AID 1224887); note: nearly all actives have a fitted effect of over 50% in size; note: potency is the fitted concentration of half-maximal effect
In short: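 HEK293 cells mixed with RealTime-Glo reagents (NanoLuc plus cell-permeant prosubstrate) at 600 cells/well, preincubated 5 h at 37 C/5% CO2, then given 23 nL compound in DMSO. Nonlytic luminescence from viable cells was read at 0, 8, 16, 24, 32 and 40 h.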

[20] = molecular target: Androgen receptor (Homo sapiens) (UniProt P10275); experiment: qHTS assay to identify small molecule antagonists of the androgen receptor (AR) signaling pathway using the MDA cell line in the presence of 0.5 nM R1881 (AID 1259243); note: nearly all actives have a fitted effect of over 50% in size; note: potency is the fitted concentration of half-maximal effect
Sequence of Androgen receptor (Homo sapiens) (P10275 whole entry, looked up): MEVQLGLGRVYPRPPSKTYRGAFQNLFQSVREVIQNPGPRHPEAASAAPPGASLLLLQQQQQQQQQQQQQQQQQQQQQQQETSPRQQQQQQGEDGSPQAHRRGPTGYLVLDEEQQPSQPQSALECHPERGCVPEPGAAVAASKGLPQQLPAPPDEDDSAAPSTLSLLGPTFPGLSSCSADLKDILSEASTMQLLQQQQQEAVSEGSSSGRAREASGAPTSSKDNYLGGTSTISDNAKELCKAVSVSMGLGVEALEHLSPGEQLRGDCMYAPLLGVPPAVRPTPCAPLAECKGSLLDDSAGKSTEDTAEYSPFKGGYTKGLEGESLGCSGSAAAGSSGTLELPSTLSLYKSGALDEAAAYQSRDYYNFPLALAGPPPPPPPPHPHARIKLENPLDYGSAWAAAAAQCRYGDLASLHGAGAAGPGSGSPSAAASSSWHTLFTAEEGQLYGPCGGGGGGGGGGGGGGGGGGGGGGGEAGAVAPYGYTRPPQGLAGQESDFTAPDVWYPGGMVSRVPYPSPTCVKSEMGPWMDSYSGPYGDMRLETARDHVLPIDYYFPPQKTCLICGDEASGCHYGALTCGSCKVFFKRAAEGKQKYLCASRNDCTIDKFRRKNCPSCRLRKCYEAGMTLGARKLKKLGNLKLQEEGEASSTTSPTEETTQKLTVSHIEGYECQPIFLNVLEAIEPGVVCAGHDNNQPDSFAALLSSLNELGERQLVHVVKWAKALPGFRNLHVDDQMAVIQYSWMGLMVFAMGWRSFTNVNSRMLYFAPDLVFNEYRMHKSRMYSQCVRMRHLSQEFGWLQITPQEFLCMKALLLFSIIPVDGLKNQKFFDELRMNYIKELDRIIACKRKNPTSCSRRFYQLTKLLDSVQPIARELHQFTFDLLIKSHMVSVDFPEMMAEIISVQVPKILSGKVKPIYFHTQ
In short: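 MDA-kb2 human breast carcinoma cells carrying an MMTV-luciferase reporter (AR- and GR-responsive) were plated, rested 5 hr at 37C, dosed with compounds, then stimulated with 0.5 nM R1881 (final) for 16 hr; luminescence was read after ONE-Glo.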

Structure (SMILES)	Potency [1]	Potency [2]	Potency [3]	Potency [4]	Potency [5]	Potency [6]	Potency [7]	Potency [8]	Potency [9]	Potency [10]	Potency [11]	Potency [12]	Potency [13]	Potency [14]	Potency [15]	outcome [16]	Potency [17]	Potency [18]	Potency [19]	Potency [20]
CC1=CC=C(C(C)C)CC1	inactive	inactive	inactive	inactive	inactive	inactive	inactive	inactive	inactive	inactive	inactive	inactive	inactive	inactive	inactive	inactive				
Cc1ncc(CO)c(C=O)c1O	inactive	inactive	inactive	inactive	inactive	inactive		inactive	inactive	inactive	inactive	inactive	inactive	inactive	inactive	inactive	inactive	inactive		
OC(C#CCN1CCCC1)(c1ccccc1)c1ccccc1	inactive	inactive	inactive	inactive	inactive		inactive		inactive	inactive	inactive	inactive	inactive	inactive		inactive		inactive	inactive	
COc1ccc(C)cc1[N+](=O)[O-]	inactive	inactive	inactive	inactive	inactive		inactive	inactive		inactive	inactive	inactive	inactive	inactive	inactive	inactive			inactive	
CC(C)OC(=O)C(C)N(C(=O)c1ccccc1)c1ccc(F)c(Cl)c1 (stereo not given)	inactive	inactive	inactive	inactive	inactive	inactive		inactive	inactive	inactive	inactive	inactive	inactive	inactive	inactive	inactive				
CC(C)(O)c1ccc(CNC(=O)c2cccnc2Oc2ccc(F)cc2)cc1	inactive	inactive	inactive	inactive	inactive		inactive	inactive	inactive		inactive	inactive	inactive	inactive	inactive	inactive			inactive	
CCCCCCc1ccc(-c2ccc(C#N)cc2)cc1	inactive	inactive	inactive	inactive	inactive	inactive		inactive		inactive	inactive	inactive	inactive	inactive	inactive	inactive				
CCCCCCCN	inactive	inactive	inactive	inactive	inactive		inactive	inactive	inactive		inactive	inactive	inactive	inactive	inactive	inactive	inactive		inactive	
O=P(O)(OCc1ccccc1)OCc1ccccc1	inactive	inactive	inactive	inactive	inactive		inactive		inactive	inactive	inactive	inactive	inactive	inactive	inactive	inactive			inactive	
CCCCCCCCCCCc1ccccc1	inactive	inactive	inactive	inactive	inactive	inactive		inactive			inactive	inactive	inactive	inactive	inactive	inactive			inactive	
COS(=O)(=O)C(F)(F)F	inactive	inactive	inactive	inactive	inactive	inactive		inactive	inactive	inactive	inactive	inactive	inactive			inactive			inactive	
C=CCOc1ccccc1OCC(O)CNC(C)C (stereo not given)	inactive	inactive	inactive	inactive	inactive	inactive		inactive	inactive	inactive	inactive	inactive	inactive	inactive	inactive	inactive	inactive	inactive		
OCCNCc1ccccc1	inactive	inactive	inactive	inactive	inactive		inactive		inactive	inactive	inactive	inactive	inactive	inactive	inactive	inactive			inactive	inactive
OC(CN1CCC(Cc2ccc(F)cc2)CC1)c1ccc(Cl)cc1 (stereo not given)	21.3 µM (active)	inactive	23.9 µM (active)	inactive		9.52 µM (active)		inactive		inactive		inactive	inactive	inactive	inactive	inactive		inactive	16.9 µM (active)	29.8 µM (active)
CCCCOC(=O)CCCCCCCC(=O)OCCCC	inactive	inactive	inactive	inactive	inactive		inactive		inactive	inactive	inactive	inactive	inactive	inactive	inactive	inactive			inactive	
Clc1ccc(Cn2c(CN3CCCC3)nc3ccccc32)cc1	inactive	inactive	inactive	inactive	inactive		inactive	inactive		inactive	inactive	inactive	inactive	inactive	inactive	inactive		inactive		

Structure (SMILES)	Potency [1]	Potency [2]	Potency [3]	Potency [4]	Potency [5]	Potency [6]	Potency [7]	Potency [8]	Potency [9]	Potency [10]	Potency [11]	Potency [12]	Potency [13]	Potency [14]	Potency [15]	outcome [16]	Potency [17]	Potency [18]	Potency [19]	Potency [20]
CN(C)C(=O)NC1(c2ccccc2)CCN(CC[C@@]2(c3ccc(F)c(F)c3)CN(C(=O)c3ccccc3)CCO2)CC1	inactive	inactive	inactive	inactive	inactive				inactive	inactive	inactive	inactive	inactive			inactive				
CC(C)(COC(=O)c1ccccc1)COC(=O)c1ccccc1	inactive	inactive	inactive	inactive	inactive		inactive	inactive	inactive	inactive	inactive	inactive	inactive	inactive	inactive	inactive				
C#Cc1cccc(Nc2ncnc3cc(OCCOC)c(OCCOC)cc23)c1	inactive	inactive	inactive	inactive		inactive		inactive	inactive	inactive	inactive	inactive	inactive			inactive	inactive	10 µM (active)	inactive	
C/C=C/C=C/CO	inactive	inactive	inactive	inactive			inactive	inactive	inactive	inactive	inactive	inactive	inactive	inactive	inactive	inactive			inactive	
CCCCC(CC)CN1C(=O)C2C3C=CC(C3)C2C1=O (stereo not given)	30.9 µM (active)	inactive	inactive	inactive			inactive	inactive	inactive	inactive	inactive	inactive	inactive	inactive		inactive				
O=S(=O)(Oc1ccc(Cl)cc1)c1ccccc1	inactive	inactive	inactive	inactive	inactive		inactive	inactive	inactive	inactive	inactive		inactive	inactive	inactive	inactive	inactive			
Nc1ccc(N)c2c1C(=O)c1ccccc1C2=O	inactive	inactive	inactive	inactive	inactive		inactive	inactive	inactive	12.2 µM (active)		21.7 µM (active)	30.6 µM (active)	21.7 µM (active)	10.9 µM (active)	inactive				
c1ccc(CNCCNCc2ccccc2)cc1	inactive	inactive	inactive	inactive		inactive		inactive		inactive	inactive	inactive	inactive	inactive	inactive	inactive		inactive	inactive	
CCOCC(O)COc1ccc(NC(=O)CC[S+](C)C)cc1 (stereo not given)	inactive	inactive	inactive	inactive			inactive	inactive	inactive		inactive	inactive	inactive	inactive	inactive	inactive		inactive		
Cc1cc(C(=O)O)ccc1[N+](=O)[O-]	inactive	inactive	inactive	inactive		inactive	inactive	inactive	inactive	inactive	inactive	inactive	inactive	inactive	inactive	inactive	inactive		inactive	
Brc1c2ccccc2cc2ccccc12	inactive	inactive	inactive	inactive	inactive		inactive	inactive	inactive	inactive	inactive	inactive	inactive	inactive	inactive	inactive	inactive			
Nc1cc(C(=O)O)c(O)c(S(=O)(=O)O)c1	inactive	inactive	inactive	inactive	inactive		inactive		inactive	inactive	inactive	inactive	inactive		inactive	inactive			inactive	
COC(=O)c1ccc(I)cc1S(=O)(=O)NC(=O)Nc1nc(C)nc(OC)n1	inactive	inactive	inactive	inactive	inactive		inactive		inactive		inactive	inactive	inactive	inactive	inactive	inactive				
COc1cc2c(cc1OC)C(C(C(=O)N(CCc1ccc(OC)c(OC)c1OC)CCc1ccc(OC)c(OC)c1OC)c1ccccc1)=NCC2 (stereo not given)	inactive	inactive	inactive	inactive		3.38 µM (active)	inactive	inactive	inactive	inactive	inactive	inactive	inactive			inactive		inactive	3.01 µM (active)	
CC(=O)[O][Al]	inactive	inactive	inactive	inactive	inactive		inactive		inactive	inactive	inactive	inactive	inactive	inactive	inactive	inactive			inactive	
C[N+]1(CC2COC(c3ccccc3)(C3CCCCC3)O2)CCCCC1 (stereo not given)	inactive	inactive	inactive	inactive			inactive	inactive	inactive		inactive	inactive	inactive	inactive	inactive	inactive		inactive		
